# Measurements reported in the supplement of paper PMC10037445.
# In all, about 2,900 compounds were measured (“NF-kB SEAP reporter activity, fold change vs agonist alone”: median about 0.99, highest 2% from about 2.6 on). The list comes from a sample in which the highest values are over-represented; it also holds similar structures and randomly drawn compounds.
# Legend:
# RAW-Dual [1] = experiment: NF-kB SEAP reporter activity, fold change vs agonist alone; cytotoxicity flag (confluency mask): not cytotoxic; higher = enhanced NF-kB activity
# Summary of the method: (§1)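 Supernatant from RAW-Dual macrophages was read after 20 hours for IRF by QuantiLuc luminescence and for NF-κB by QuantiBlue absorbance at 620 nm. The cells (50,000 cells/well in DMEM, 384-well plates, 37 °C, 5% CO2) had received 50 nL of library stock by pin tool and, 1 h later, a PRR agonist. Reporter activity is expressed relative to agonist-alone wells as fold change, and wells were flagged cytotoxic if IncuCyte confluency was under 70% of agonist controls in both mask sets.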
# RAW-Dual [2] = experiment: NF-kB SEAP reporter activity, fold change vs agonist alone; higher = enhanced NF-kB activity
# Summary of the method: as §1
# RAW-Dual [3] = experiment: NF-kB SEAP reporter activity, fold change vs agonist alone; cytotoxicity flag (confluency mask): cytotoxic (confluency <70% of control); higher = enhanced NF-kB activity
# Summary of the method: as §1
# [4] = agonist: ODN 1826 (TLR9) 0.5 ug/mL
# [5] = agonist: Pam2CSK4 (TLR2/6) 0.1 ug/mL
# [6] = agonist: Pam3CSK4 (TLR2/1) 0.1 ug/mL
# [7] = library stock concentration (final ~1000-fold dilution): 10 mM, cytotoxicity flag (confluency mask): not cytotoxic, agonist: MPLA (TLR4) […]
# [8] = library stock concentration (final ~1000-fold dilution): 10 mM, cytotoxicity flag (confluency mask): not cytotoxic, agonist: Imiquimod (TLR7) […]
structure (smiles),measurement,setting,value
CCCCCCCCCC(=O)NC(Cc1c[nH]c2ccccc12)C(=O)NC(CC(N)=O)C(=O)NC(CC(=O)O)C(=O)NC1C(=O)NCC(=O)NC(CCCN)C(=O)NC(CC(=O)O)C(=O)NC(C)C(=O)NC(CC(=O)O)C(=O)NCC(=O)NC(CO)C(=O)NC(C(C)CC(=O)O)C(=O)NC(CC(=O)c2ccccc2N)C(=O)OC1C (stereo unspecified) (library stock concentration (final ~1000-fold dilution): 10 mM),NF-kB SEAP reporter activity,RAW-Dual [1]; agonist: LPS (TLR4) 0.1 ug/mL,1.33
same,NF-kB SEAP reporter activity,RAW-Dual [1]; [4],1.01
same,NF-kB SEAP reporter activity,RAW-Dual [1]; [5],1.05
same,NF-kB SEAP reporter activity,RAW-Dual [1]; [6],1.19
CC(=O)OC(CC=C(C)C)C1=CC(=O)c2c(O)ccc(O)c2C1=O (stereo unspecified),NF-kB SEAP reporter activity,"RAW-Dual [2]; library stock concentration (final ~1000-fold dilution): 2 mM, cytotoxicity flag (confluency mask): not cytotoxic, agonist: Imiquimod (TLR7) […]",0.978
same,NF-kB SEAP reporter activity,"RAW-Dual [2]; library stock concentration (final ~1000-fold dilution): 2 mM, cytotoxicity flag (confluency mask): not cytotoxic, agonist: MPLA (TLR4) […]",0.978
CC(=O)OC(CC=C(C)C)C1=CC(=O)c2c(O)ccc(O)c2C1=O (stereo unspecified) (library stock concentration (final ~1000-fold dilution): 2 mM),NF-kB SEAP reporter activity,RAW-Dual [1]; agonist: LPS (TLR4) 0.1 ug/mL,0.479
same,NF-kB SEAP reporter activity,RAW-Dual [1]; [4],0.647
same,NF-kB SEAP reporter activity,RAW-Dual [1]; [5],0.257
same,NF-kB SEAP reporter activity,RAW-Dual [1]; [6],0.408
O=c1cc(-c2ccccc2)oc2c1ccc1ccccc12,NF-kB SEAP reporter activity,RAW-Dual [2]; [7],1.2
O=c1cc(-c2ccccc2)oc2c1ccc1ccccc12 (library stock concentration (final ~1000-fold dilution): 10 mM),NF-kB SEAP reporter activity,RAW-Dual [1]; agonist: LPS (TLR4) 0.1 ug/mL,0.691
same,NF-kB SEAP reporter activity,RAW-Dual [1]; [4],0.933
same,NF-kB SEAP reporter activity,RAW-Dual [1]; [5],0.846
same,NF-kB SEAP reporter activity,RAW-Dual [1]; [6],0.982
C#CCNC1CCc2ccccc21 (stereo unspecified) (library stock concentration (final ~1000-fold dilution): 10 mM),NF-kB SEAP reporter activity,RAW-Dual [1]; agonist: LPS (TLR4) 0.1 ug/mL,1.06
same,NF-kB SEAP reporter activity,RAW-Dual [1]; [4],0.931
same,NF-kB SEAP reporter activity,RAW-Dual [1]; [5],1.04
same,NF-kB SEAP reporter activity,RAW-Dual [1]; [6],1.08
C#CCNC1CCc2ccccc21 (stereo unspecified),NF-kB SEAP reporter activity,RAW-Dual [2]; [8],0.916
same,NF-kB SEAP reporter activity,RAW-Dual [2]; [7],1.14
O=C1Nc2ccc(Cl)cc2C(C#CC2CC2)(C(F)(F)F)O1 (stereo unspecified),NF-kB SEAP reporter activity,"RAW-Dual [2]; library stock concentration (final ~1000-fold dilution): 10 mM, cytotoxicity flag (confluency mask): cytotoxic (confluency <70% of control), agonist: MPLA (TLR4) […]",0.748
O=C1Nc2ccc(Cl)cc2C(C#CC2CC2)(C(F)(F)F)O1 (stereo unspecified) (library stock concentration (final ~1000-fold dilution): 10 mM),NF-kB SEAP reporter activity,RAW-Dual [3]; agonist: LPS (TLR4) 0.1 ug/mL,0.632
same,NF-kB SEAP reporter activity,RAW-Dual [3]; [4],0.547
same,NF-kB SEAP reporter activity,RAW-Dual [3]; [5],0.614
same,NF-kB SEAP reporter activity,RAW-Dual [3]; [6],0.542
CCCC(NC1CCc2cc(F)cc(F)c2C1)C(=O)Nc1cn(C(C)(C)CNCC(C)(C)C)cn1 (stereo unspecified) (library stock concentration (final ~1000-fold dilution): 10 mM),NF-kB SEAP reporter activity,RAW-Dual [1]; agonist: LPS (TLR4) 0.1 ug/mL,0.636
same,NF-kB SEAP reporter activity,RAW-Dual [1]; [4],0.316
same,NF-kB SEAP reporter activity,RAW-Dual [1]; [5],0.723
same,NF-kB SEAP reporter activity,RAW-Dual [1]; [6],0.298
CCCC(NC1CCc2cc(F)cc(F)c2C1)C(=O)Nc1cn(C(C)(C)CNCC(C)(C)C)cn1 (stereo unspecified),NF-kB SEAP reporter activity,RAW-Dual [2]; [8],0.373
same,NF-kB SEAP reporter activity,RAW-Dual [2]; [7],0.669
CC(=O)NC(CC(C)C)C(=O)NC(CC(C)C)C(=O)NC(C=O)CCCNC(=N)N (stereo unspecified) (library stock concentration (final ~1000-fold dilution): 10 mM),NF-kB SEAP reporter activity,RAW-Dual [1]; agonist: LPS (TLR4) 0.1 ug/mL,1.01
same,NF-kB SEAP reporter activity,RAW-Dual [1]; [4],1.02
same,NF-kB SEAP reporter activity,RAW-Dual [1]; [5],1.08
same,NF-kB SEAP reporter activity,RAW-Dual [1]; [6],1.15
